Measured values from ChEMBL document CHEMBL1157539, “Thousands of chemical starting points for antimalarial lead identification” (Nature, 2010).

These compounds were tested on Plasmodium falciparum (assay: GSK_TCMDC: Inhibition of Plasmodium falciparum Dd2 in whole red blood cells, using parasite LDH activity as an index of growth. Test compounds present at 2uM).
Format: functional
Work on `COc1ccccc1NS(=O)(=O)c1cc(C(=O)Nc2ccc(N3CCOCC3)c(S(=O)(=O)Nc3ccccc3Cl)c2)ccc1Cl` yielded an Inhibition of 25%. For `NC1CCN(c2cnn(Cc3cccc(NC(=O)Nc4ccc(-c5ccccc5)cc4)c3)c(=O)c2Cl)CC1.O=C(O)C(F)(F)F`, the Inhibition was 11%. For `O=c1sn(-c2csc3ccccc23)c2ccccc12`, the Inhibition was 54%. With `Cl.Cn1c(=O)n(C)c2cc(CNCCNc3ccnc4cc(Cl)ccc34)ccc21` the Inhibition was 96%. `CC(C)(C)CC(C)(C)c1ccc(O)c(C(=O)Nc2ccc([N+](=O)[O-])cc2)c1` was tested, and the Inhibition was 99%. Compound `Cc1ccc2nc(C)cc(Nc3ccccc3O)c2c1.Cl` has an Inhibition of 6%. `O=C(NC1CCN(Cc2ccccc2O)C1)c1ccc(Cl)c(Cl)c1.O=C(O)C(F)(F)F` (stereo not given) gave an Inhibition of 62%. In the case of `CN1CCN(C(=O)CN2CCC3(CCC2=O)NC(=O)c2ccccc2O3)CC1` (stereo not given), the Inhibition is reported as 98%. `O.O=C1C([N+](=O)[O-])=C(O)c2c(F)cccc21` showed an Inhibition of 13%. Work on `COC1(C)Oc2ccc3cccc([N+](=O)[O-])c3c2C1=O` (stereo not given) yielded an Inhibition of 0%. Compound `O=C(c1ccc(-c2ccc(-c3nc4cc(C(F)(F)F)ccc4[nH]3)s2)cc1)N1CCN(CCc2ccccc2)CC1` has an Inhibition of 60%. Compound `O=C(Nc1ccc(Cl)c(-c2nc3ccccc3[nH]2)c1)c1ccc(-c2ccc(Cl)cc2)o1` has an Inhibition of 22%. `COc1cc2nc(N3CCC(CNC(=O)c4ccc(-c5ccc(C(=O)N(C)C)cc5O)cc4)CC3)nc(N)c2cc1OC` was tested, and the Inhibition was 90%. With `O=C(NCCCN1CCC(N2CCCCC2)CC1)c1ccc2nc(N3CCCCC3)sc2c1` the Inhibition was 20%. `COc1cc(-c2nc(-c3ccc([N+](=O)[O-])cc3)c(-c3ccccc3)[nH]2)cc(OC)c1O` showed an Inhibition of 56%. Compound `Oc1cc(Nc2ccnc3cc(-c4cccc(CN5CCCCC5)c4)ccc23)c(F)cc1Cl` has an Inhibition of 100%. For `CCCCCN1CCN(Cc2cccc(NC(=O)c3ccc(Cl)c(Cl)c3)c2)CC1.O=C(O)C(F)(F)F`, the Inhibition was 33%. In the case of `CN(C)CCN(C)Cc1ccc(-c2ccc(NC(=O)c3cccc(Cl)c3)cc2)cc1.O=C(O)C(F)(F)F`, the Inhibition is reported as 54%. `COc1cc(F)c2ncc(C#N)c(CCN3CCC(NCc4ccc5c(c4)OCCO5)CC3)c2c1.Cl` was tested, and the Inhibition was 59%. Compound `COc1cccc(C(C)(C)NC[C@@H](O)[C@H](Cc2ccccc2)NC(=O)c2cc(C3CCCC3)cc(N3CCCCS3(=O)=O)c2F)c1.O=CO` has an Inhibition of 99%. `CN(C)c1ccc(N2C(N)=NC(N)=NC23CCCC3)cc1.Cl` showed an Inhibition of 0%. In the case of `CCCCOP(=O)(COc1ccc(CCN(CC(O)COc2cccc3[nH]c4ccccc4c23)CC(O)COc2cccc3[nH]c4ccccc4c23)cc1)C1CCCCC1` (stereo not given), the Inhibition is reported as 92%. For `O=C(/C=C/c1ccc(Cl)c(Cl)c1)N1CCC(CCN2CCC(c3c[nH]c4ccncc34)CC2)CC1`, the Inhibition was 70%. Work on `Cc1cc(-c2cccc(CNC3CCN(C)CC3)c2)ccc1S(=O)(=O)NCCc1ccccn1.O=C(O)C(F)(F)F` yielded an Inhibition of 72%. With `COC(=O)c1cc2cccc(NC[C@@H](C)NC[C@H](O)c3cccc(Cl)c3)c2[nH]1` the Inhibition was 99%. For `C[C@H](Cc1ccc(C[C@@H](C)NC[C@H](O)c2cccc(Cl)c2)cc1)NC[C@H](O)COc1ccccc1.Cl`, the Inhibition was 60%. In the case of `CCOc1ccc(C(=O)N2CCOC(CCN3CCC4(CCc5ccccc54)CC3)(c3ccc(Cl)c(Cl)c3)C2)cc1` (stereo not given), the Inhibition is reported as 25%. For `COc1ccc(C=NN=c2c3ccccc3[nH]c3ccccc23)c2ccccc12`, the Inhibition was 23%. For `COc1ccccc1C1CC(c2ccccc2)=NN1C(=O)c1ccco1` (stereo not given), the Inhibition was 95%. `Cc1ccc(NC(=O)c2ccc3ncccc3c2)cc1OC1CCN(Cc2ccco2)C1.O=C(O)C(F)(F)F` (stereo not given) was tested, and the Inhibition was 42%. `NC1CCN(Cc2ccc(-c3cccc(-c4nc5cc(F)ccc5[nH]4)c3)cc2)C1.O=C(O)C(F)(F)F` (stereo not given) was tested, and the Inhibition was 16%. `O=C(Nc1cccc(F)c1)N[C@H]1CCN(CCCCCNC(=O)C2CC2c2ccc(Cl)c(Cl)c2)C1` (stereo not given in full) was tested, and the Inhibition was 1%. `O=C(NC1CCCc2ccccc21)C1CCCN(C(=O)c2ccc(O)c(-c3ccc(Cl)c(Cl)c3)c2)C1` (stereo not given) was tested, and the Inhibition was 54%. With `C(=C(c1cccs1)c1cccs1)c1ccc(CNC2CCN(Cc3ccccc3)CC2)cc1.Cl` the Inhibition was 21%. Compound `CCCc1cc(Cc2cnc(N)nc2N)cc(CC)c1O.Cl` has an Inhibition of 0%. Work on `O=C(NCc1ccc(C(=O)NC2CCCCC2)cc1)c1ccc(O)c(-c2ccc(Cl)c(Cl)c2)c1` yielded an Inhibition of 0%. `Cc1cc2nc(-c3ccc(C(=O)NC4CCN(Cc5ccccc5)CC4)cc3)[nH]c2cc1C` was tested, and the Inhibition was 99%. `COc1ccc(-n2ccnc2SCC(=O)Nc2cccc(C(F)(F)F)c2)c(OC)c1` was tested, and the Inhibition was 88%. `Cc1nc(C)c(-c2ccc(C(F)(F)F)cc2)c(O)c1Br` was tested, and the Inhibition was 96%. Work on `CC[C@H](C)CNC(=O)c1ccnc(-c2cccc(CN(C)C3CCN(C)CC3)c2)c1.O=C(O)C(F)(F)F` yielded an Inhibition of 33%.
